Experimental data published in ChEMBL document CHEMBL4513158, “CO-ADD screening of RKDF (India) compounds”.
Results with a measured potency or affinity are listed apart.

Legend:
[1] = tested on: Staphylococcus aureus; conditions: Concentration 32 ug.mL-1; ASSAY_TEST Inhibition of Bacterial Growth; detection method Absorption (OD600); MEDIA CAMHB; plate type 384well; NBS; CORNING #3640; time 18 hr
[2] = tested on: Escherichia coli; conditions: Concentration 32 ug.mL-1; ASSAY_TEST Inhibition of Bacterial Growth; detection method Absorption (OD600); MEDIA CAMHB; plate type 384well; NBS; CORNING #3640; time 18 hr

C=C[C@H]1[C@H](O[C@@H]2O[C@H](CO)[C@@H](O)[C@H](O)[C@H]2O)OC=C2C(=O)OCC[C@]21O [SWERTIAMARIN]
Inhibition [1]: 25.69% | Inhibition [2]: 13.89%

CN(C)C(=N)NC(=N)N.Cl [METFORMIN HYDROCHLORIDE]
Inhibition [1]: 23.29%
